# Data published in PubChem BioAssay (Tox21).
# Several values for one entry are separate records, joined by “and”; a condition that tells them apart may be missing. Identical values can stand only once. Results filed as inconclusive are left out. A call without a number means that no potency is given here. Where a structure was tested more than once in an assay, its records may differ in their call. Activity calls are given as the source filed them. Unless noted, calls follow the shape of the dose curve; as a rule, active = well fitted curve in the direction sought with a large enough effect in the repeat runs; inconclusive = weak or mixed curves; inactive = no such curve, though single readings can be large; an effect the other way counts as inactive or inconclusive.
# How the values were obtained:
# [1] = target: Thyrotropin receptor (Homo sapiens) (UniProt P16473); test: qHTS assay to identify small molecule antagonists of the thyroid stimulating hormone receptor (TSHR) signaling pathway (AID 1259385; calls by dose curve; also: nearly all actives have a fitted effect of over 20% in size)
# Thyrotropin receptor (Homo sapiens), sequence (P16473 whole entry, looked up): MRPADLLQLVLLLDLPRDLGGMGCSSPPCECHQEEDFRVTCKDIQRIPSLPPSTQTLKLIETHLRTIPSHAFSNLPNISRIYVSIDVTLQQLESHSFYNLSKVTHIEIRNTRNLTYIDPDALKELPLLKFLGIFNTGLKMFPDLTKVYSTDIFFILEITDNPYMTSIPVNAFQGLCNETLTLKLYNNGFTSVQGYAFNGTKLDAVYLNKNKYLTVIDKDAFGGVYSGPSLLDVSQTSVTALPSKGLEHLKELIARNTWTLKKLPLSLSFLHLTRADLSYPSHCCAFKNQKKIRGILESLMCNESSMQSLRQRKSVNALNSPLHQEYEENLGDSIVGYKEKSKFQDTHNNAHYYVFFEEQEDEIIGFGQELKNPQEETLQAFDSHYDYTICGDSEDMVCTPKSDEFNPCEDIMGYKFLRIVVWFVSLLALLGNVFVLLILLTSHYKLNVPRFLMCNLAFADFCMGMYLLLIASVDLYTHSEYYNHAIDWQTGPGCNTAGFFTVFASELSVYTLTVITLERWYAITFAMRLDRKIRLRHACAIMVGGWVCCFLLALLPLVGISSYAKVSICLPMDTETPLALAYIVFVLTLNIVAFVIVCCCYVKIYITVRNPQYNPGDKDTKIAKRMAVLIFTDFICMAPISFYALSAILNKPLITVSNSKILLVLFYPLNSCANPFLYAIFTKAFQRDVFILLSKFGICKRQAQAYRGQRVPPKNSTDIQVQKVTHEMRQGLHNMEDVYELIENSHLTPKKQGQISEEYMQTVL
# Procedure, shortened: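 TSHR-HEK293 cells (800/well) plated 18 h, then compounds with Ro20-1724 and TSH at 1.5 ng/mL final, 30 min at room temperature. cAMP quantified by HTRF (cAMP-d2/anti-cAMP-cryptate, 1 h); 15 concentrations in triplicate.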
# [2] = qHTS assay to identify small molecule agonists of the estrogen receptor alpha (ER-alpha) signaling pathway in the presence of an antagonist - cell viability counter screen (AID 1259386);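 also: cells exposed to compounds for 22 h at 37 °C before the viability read; nearly all actives have a fitted effect of over 30% in size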; also: potency is read from the fitted curve at half-maximal effect
# Procedure, shortened: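 Steps: 5-day stripped-FBS culture; seed and incubate 24hr; add ICI-182,780 (10.0nM final); pin 15-point compound titration; incubate 22hr at 37C; add CellTiter-Fluor at 21hr; read fluorescence.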
# [3] = target: Progesterone receptor (Homo sapiens) (UniProt P06401); test: qHTS assay to identify small molecule agonists of the progesterone receptor (PR) signaling pathway (AID 1346784; calls by dose curve; also: nearly all actives have a fitted effect of over 30% in size; also: potency is read from the fitted curve at half-maximal effect)
# Progesterone receptor (Homo sapiens), sequence (P06401 whole entry, looked up): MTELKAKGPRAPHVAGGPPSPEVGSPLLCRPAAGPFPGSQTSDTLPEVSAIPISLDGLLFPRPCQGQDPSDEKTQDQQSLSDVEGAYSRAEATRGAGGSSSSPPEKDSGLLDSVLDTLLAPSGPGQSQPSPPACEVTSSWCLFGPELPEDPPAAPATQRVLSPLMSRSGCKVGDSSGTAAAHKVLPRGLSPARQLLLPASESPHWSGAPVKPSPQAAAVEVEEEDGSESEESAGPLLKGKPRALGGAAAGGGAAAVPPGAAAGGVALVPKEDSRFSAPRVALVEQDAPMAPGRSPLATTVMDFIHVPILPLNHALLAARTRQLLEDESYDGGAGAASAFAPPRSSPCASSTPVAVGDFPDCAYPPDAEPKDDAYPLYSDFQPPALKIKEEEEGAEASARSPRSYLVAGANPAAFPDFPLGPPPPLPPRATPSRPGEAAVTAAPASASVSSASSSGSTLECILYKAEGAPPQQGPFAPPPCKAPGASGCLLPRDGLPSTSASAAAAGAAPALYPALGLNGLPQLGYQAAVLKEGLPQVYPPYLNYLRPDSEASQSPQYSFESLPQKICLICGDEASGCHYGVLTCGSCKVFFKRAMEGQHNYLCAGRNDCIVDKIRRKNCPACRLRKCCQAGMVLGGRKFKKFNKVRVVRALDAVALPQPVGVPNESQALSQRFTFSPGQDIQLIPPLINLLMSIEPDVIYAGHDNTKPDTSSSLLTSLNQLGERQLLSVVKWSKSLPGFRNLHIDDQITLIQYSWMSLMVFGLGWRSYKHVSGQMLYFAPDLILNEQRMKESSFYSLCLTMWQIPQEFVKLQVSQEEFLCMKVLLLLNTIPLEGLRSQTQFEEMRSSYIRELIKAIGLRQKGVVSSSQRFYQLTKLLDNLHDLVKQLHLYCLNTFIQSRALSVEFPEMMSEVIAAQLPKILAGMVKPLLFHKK
# Procedure, shortened: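 Beta-lactamase reporter read-out: after 16 hr compound treatment at 37C and a further 2 hr at room temperature with LiveBLAzer B/G FRET substrate, fluorescence was measured in PR-UAS-bla HEK 293T cells grown in 2% charcoal-stripped serum.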
# [4] = target: Progesterone receptor (Homo sapiens) (UniProt P06401); test: qHTS assay to identify small molecule antagonists of the progesterone receptor (PR) signaling pathway (AID 1346795; active = well fitted inhibition curve with a large enough effect in the signal ratio in the repeat runs, not every such curve was filed as active; the % refers to the signal ratio; also: potency is read from the fitted curve at half-maximal effect)
# Procedure, shortened: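 Read-out is fluorescence from the LiveBLAzer B/G FRET substrate, cleaved by a UAS-controlled beta-lactamase in PR-UAS-bla HEK293T cells after 16 hr exposure to compound plus 1 nM promegestone (final), followed by 2 hr at room temperature.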
# [5] = qHTS assay to identify small molecule antagonists of the progesterone receptor (PR) signaling pathway - cell viability counter screen (AID 1346798);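 also: HEK293T PR-UAS-bla cells stimulated with the agonist R5020; series mostly up to about 92 µM; nearly all actives have a fitted effect of over 50% in size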
# Procedure, shortened: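 HEK293T PR-UAS-bla, 2% charcoal-stripped FBS; 4 hr pre-plate; cpd + R5020, 16 h 37C; LiveBLAzer read first; then CellTiter-Glo 30 min RT, luminescence.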
# [6] = qHTS assay to identify small molecule agonists of the progesterone receptor (PR) signaling pathway - cell viability counter screen (AID 1346799; calls by dose curve; also: nearly all actives have a fitted effect of over 45% in size; also: potency is read from the fitted curve at half-maximal effect)
# Procedure, shortened: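 Luminescence from CellTiter-Glo, added after the beta-lactamase FRET read in the same wells, gave cytotoxicity in PR-UAS-bla HEK293T cells treated with compounds for 16 hr at 37C.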
# [7] = qHTS assay to identify small molecule agonists of the TGF-beta/Smad signaling pathway - cell viability counter screen (AID 1346829); also: top concentration of the series differs between compounds; nearly all actives have a fitted effect of over 45% in size
# Procedure, shortened: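 Same-well cytotoxicity: CellTiter-Glo added after the 2 hr room-temperature beta-lactamase substrate step, luminescence measured 30 min later; cells had 5 hr of compound at 37 C.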
# [8] = qHTS assay to identify small molecule agonists of the TGF-beta/Smad signaling pathway (AID 1346859; active = well fitted activation curve with a large enough effect in the signal ratio in the repeat runs, not every such curve was filed as active; the % refers to the signal ratio; also: series mostly up to about 77 µM)
# Procedure, shortened: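 SBE-bla HEK 293T, 4,000 cells/well, plated o/n; cpd in DMSO, 5 hr, 37 C/5% CO2; B/G FRET substrate 2 hr RT; ex 405, em 460/530 nm.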
# [9] = target: Thyrotropin-releasing hormone receptor (Homo sapiens) (UniProt P34981); test: qHTS assay to identify small molecule antagonists of the thyrotropin-releasing hormone receptor (TRHR) signaling pathway (AID 1346877; active = well fitted inhibition curve with a large enough effect in the repeat runs, not every such curve was filed as active; also: series mostly up to about 51 µM)
# Thyrotropin-releasing hormone receptor (Homo sapiens), sequence (P34981 whole entry, looked up): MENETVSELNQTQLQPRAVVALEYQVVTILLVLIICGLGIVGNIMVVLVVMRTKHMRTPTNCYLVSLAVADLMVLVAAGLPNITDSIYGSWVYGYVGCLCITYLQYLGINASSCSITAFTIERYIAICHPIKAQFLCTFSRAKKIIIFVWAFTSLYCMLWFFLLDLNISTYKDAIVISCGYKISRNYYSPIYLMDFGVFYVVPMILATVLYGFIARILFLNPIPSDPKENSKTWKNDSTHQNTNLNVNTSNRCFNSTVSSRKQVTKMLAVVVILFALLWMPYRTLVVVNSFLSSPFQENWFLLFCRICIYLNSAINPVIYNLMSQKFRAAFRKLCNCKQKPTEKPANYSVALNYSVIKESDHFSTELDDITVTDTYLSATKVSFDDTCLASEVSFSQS
# Procedure, shortened: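 Human TRHR in HEK293 cells; inhibition of the intracellular calcium rise triggered by 1 nM TRH was followed by fluorescence over 3 min. Compounds were run at 15 concentrations, three replicates each.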
# [10] = qHTS assay to identify small molecule antagonists of the TGF-beta/Smad signaling pathway - cell viability counter screen (AID 1346824); also: nearly all actives have a fitted effect of over 50% in size
# Procedure, shortened: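 SBE-bla HEK 293T cells, incubated overnight, then compound plus 0.25 ng/mL TGF-beta1 (stock added) for 5 hr at 37 C. Viability was read in the same wells by CellTiter-Glo luminescence after 30 min at room temperature.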
Structure (SMILES),outcome [1],Potency [2],Potency [3],Potency [4],Potency [5],Potency [6],Potency [7],outcome [8],outcome [9],Potency [10]
NS(=O)(=O)c1cc2c(cc1Cl)NC=NS2(=O)=O,inactive,inactive,inactive,inactive,inactive,inactive,inactive,inactive,inactive,
NCc1cccc(CN)c1,inactive,inactive,inactive,inactive,inactive,inactive,inactive,inactive,inactive,inactive
CCCCOCCO,inactive,inactive,inactive,inactive,inactive,inactive,inactive,inactive,inactive,inactive
O=S(=O)(Oc1ccc(Cl)cc1Cl)c1ccccc1,inactive,inactive,,8.78 µM (active) and 12.2 µM (active),inactive,inactive,inactive,inactive,,inactive
CC1=C(/C=C/C(C)=C/C=C/C(C)=C/CO)C(C)(C)CCC1,inactive,inactive,inactive,inactive,inactive,inactive,inactive,inactive,inactive,
Cc1cc(O)c2c(c1)C(=O)c1cc(O)cc(O)c1C2=O,inactive,15.4 µM (active),inactive,29.9 µM (active) and 27.3 µM (active),inactive,inactive,inactive,,inactive,
Nc1nc2ncc(CNc3ccc(C(=O)N[C@@H](CCC(=O)O)C(=O)O)cc3)nc2c(=O)[nH]1,inactive,inactive,inactive,inactive,inactive,inactive,inactive,inactive,,inactive
CCOC(=O)/C=C\C(=O)OCC,inactive,inactive,inactive,inactive,inactive,inactive,inactive,inactive,inactive,inactive
Cc1ccc(C)c(C)c1,inactive,inactive,inactive,inactive,inactive,inactive,inactive,inactive,inactive,inactive
COC(=O)c1ccccc1O,inactive,inactive,inactive,,inactive,inactive,inactive,inactive,inactive,inactive
CC(C)(CO)COC(=O)C(C)(C)CO,inactive,inactive,inactive,inactive,inactive,inactive,inactive,inactive,inactive,
C=CC(=O)OCCCCCCCC(C)C,inactive,inactive,,inactive,inactive,inactive,inactive,inactive,inactive,inactive
Nc1c(S(=O)(=O)O)cc(Br)c2c1C(=O)c1ccccc1C2=O,inactive,30.6 µM (active),,inactive,inactive,inactive,inactive,inactive,inactive,inactive
CCCCCCCCCC(=O)O,inactive,inactive,,inactive,inactive,inactive,inactive,inactive,inactive,
O=C(Cl)c1c(Cl)c(Cl)c(C(=O)Cl)c(Cl)c1Cl,,inactive,inactive,inactive,inactive,inactive,inactive,inactive,inactive,inactive
Oc1c(Cl)cc(Cl)c(Cl)c1Cl,inactive,inactive,,inactive,inactive,,inactive,inactive,inactive,inactive
OC1CCCC1,,inactive,inactive,inactive,inactive,inactive,inactive,inactive,inactive,inactive
CS(=O)(=O)c1ccc([C@@H](O)[C@@H](CO)NC(=O)C(Cl)Cl)cc1,,inactive,inactive,inactive,inactive,inactive,inactive,inactive,,
C=C1CC[C@H](O)CC1=C/C=C1\CCC[C@]2(C)[C@@H]([C@H](C)/C=C/[C@H](C)C(C)C)CC[C@@H]12,inactive,,inactive,,inactive,inactive,inactive,inactive,,inactive
O=Nc1ccc(O)cc1,inactive,47.4 µM (active) and inactive,,,inactive,inactive,inactive,inactive,inactive,inactive
CC1(C)O[C@@H]2C[C@H]3[C@@H]4C[C@H](F)C5=CC(=O)CC[C@]5(C)[C@H]4[C@@H](O)C[C@]3(C)[C@]2(C(=O)CO)O1,,inactive,5.4 nM (active) and 6 nM (active),inactive,inactive,inactive,inactive,inactive,inactive,inactive
CCCCC(CC)C(=O)OCCOCCOCCOC(=O)C(CC)CCCC (configuration not stated),,inactive,inactive,inactive,inactive,inactive,inactive,inactive,inactive,inactive
Nc1cc(-c2ccncc2)c[nH]c1=O,,inactive,inactive,inactive,inactive,inactive,inactive,inactive,inactive,inactive
CCCCC(CC)COC(=O)CCCCCCCC(=O)OCC(CC)CCCC (configuration not stated),inactive,inactive,,8.63 µM (active) and inactive,,54.5 µM (active) and inactive,inactive,inactive,inactive,inactive
COCC(C)O (configuration not stated),inactive,inactive,,inactive,inactive,inactive,inactive,inactive,inactive,
NCCc1ccc(O)c(O)c1,,27.4 µM (active) and inactive,inactive,inactive,inactive,inactive,inactive,inactive,inactive,inactive
